Assay outcomes from PubChem BioAssay.
Mtb betalactam: beta-lactam sensitization of Mtb H37Rv | M. tuberculosis H37Rv growth with meropenem, percent inhibition | inhibition, % at 25 µM | hit rate 0.27% among 330,000 | AID 434955; call rule not given here;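 note: growth measured after seven days incubation then overnight dye step; 0% = bacteria only wells and 100% = bacteria with antibiotic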
BH1578 lux ind: inducers of Vibrio cholerae quorum light production without autoinducers; V. cholerae BH1578 lux reporter, luminescence, 6 h; activation, % at 18.7 µM; hit rate 0.16% among 350,000; in the data active = activation mostly above about 9.7%, no sharp cut-off; inconclusive = no clear call, values can overlap the other calls; inactive = mostly below about 3.7%
MazEF act: MazEF (E. coli) toxin RNase activation; P0AE70; AID 504720; FAM/BHQ RNA-DNA oligo cleavage fluorescence, 5 h; activation, % at 20 µM; hit rate 0.32% among 350,000; in the data active = activation above about 50%
Target sequence (P0AE70 whole entry, looked up): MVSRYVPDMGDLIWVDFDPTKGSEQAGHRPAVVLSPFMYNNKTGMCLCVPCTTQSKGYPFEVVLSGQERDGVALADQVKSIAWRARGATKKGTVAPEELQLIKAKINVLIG
FadD28 binding: inhibitors of Mycobacterium tuberculosis FadD28 bisubstrate binding; inhibition, % at 12.5 µM; hit rate 0.22% among 360,000; FadD28 bisubstrate probe binding, fluorescence polarization; in the data active = inhibition above about 8.5%, passing the limit was not always enough; inconclusive = no clear call, values can overlap the other calls
UGM FP inh: inhibitors of M. tuberculosis UDP-galactopyranose mutase | purified UGM, fluorescence polarization probe displacement | inhibition, % at 10 µM | hit rate 0.06% among 320,000 | AID 504406; in the data active = inhibition above about 10%, passing the limit was not always enough; inconclusive = no clear call, values can overlap the other calls
Target sequence (P9WIQ1 whole entry, looked up): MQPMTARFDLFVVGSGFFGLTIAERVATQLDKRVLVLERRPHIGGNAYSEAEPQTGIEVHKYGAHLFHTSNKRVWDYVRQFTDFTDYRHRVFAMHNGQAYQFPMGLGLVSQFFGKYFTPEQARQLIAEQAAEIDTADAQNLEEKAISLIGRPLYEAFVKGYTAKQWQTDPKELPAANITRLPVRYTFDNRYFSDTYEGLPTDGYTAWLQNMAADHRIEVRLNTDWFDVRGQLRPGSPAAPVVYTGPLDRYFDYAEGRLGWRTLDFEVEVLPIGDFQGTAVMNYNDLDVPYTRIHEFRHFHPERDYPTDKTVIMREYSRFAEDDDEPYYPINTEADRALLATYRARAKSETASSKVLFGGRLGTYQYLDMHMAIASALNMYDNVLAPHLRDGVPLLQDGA
Rv3671c inh: inhibitors of M. tuberculosis serine protease Rv3671c; P9WHR9; inhibition, % at 5.96 µM; hit rate 0.048% among 320,000; AID 2606; in the data active = inhibition above about 38%;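 note: extracellular domain of Rv3671c used as enzyme; 0% = enzyme with DMSO and 100% = no enzyme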
The depositor's hits bear a star; i = inactive; u = inconclusive; x = no result shown; + = active, no number. Most compounds without a hit are left out; they make up all but 0.74% or so of the library.

SMILES	Mtb betalactam	BH1578 lux ind	MazEF act	FadD28 binding	UGM FP inh	Rv3671c inh
O=C(c1ccco1)N1CC2(CC(c3ccc(Cl)cc3)=NO2)CN1Cc1ccc(Br)cc1 (stereo not given)	x	0	-9	-4	x	x
CCN(CC)C(=O)c1ccc2c(c1)C1C(Cl)C(Sc3ccccc3[N+](=O)[O-])CC1C(C(=O)O)N2 (stereo not given)	18	0	-24	34*	-1	6
COc1ccc(NS(=O)(=O)c2cc([N+](=O)[O-])ccc2NN=Cc2ccccc2OCC(=O)O)cc1	-3	i	-19	1	2	-15
COc1ccc(NC(=O)CSc2ccc([N+](=O)[O-])cc2)cc1S(=O)(=O)N1CCOCC1	-4	2	-17	12*	x	0
O=C(NCc1ccccc1)c1cc(S(=O)(=O)N2CCOCC2)ccc1F	2	i	50*	-3	-2	-5
CNC(=O)c1cc2c(-c3ccccc3)nn(C)c2s1	0	-1	11	-4	3	-16
FC(F)(F)c1ccccc1Cc1c(-c2cccc(Br)c2)nc2ccc(Br)cn12	x	x	x	-3	x	x
CCCCc1nc2cc(C(=O)N3CCN(c4nc(C)cnc4C)CC3)ccc2o1	14	i	3	-2	-1	8
Cc1ccc2[nH]c(C(=O)NCCN3CCCC3)cc2c1	-1	-2	2	-3	0	-4
CC(OC(=O)c1cc2ccccc2cc1O)C(=O)Nc1ccc(S(N)(=O)=O)cc1 (stereo not given)	-12	0	6	-3	-1	-22
CCC(CC)NC(=O)c1ccc2c(c1)OCCO2	3	25*	8	0	0	1
Cn1c(/C(C#N)=C/c2cccc(O)c2)nc2ccccc21	4	0	-2	-3	-2	1
Cc1cccc(NC(=O)NNC(=O)c2ccc3ccccc3c2O)c1	7	i	3	8.5*	1	x
OC(c1ccc(OCc2ccccc2)cc1)c1nnc(-c2ccccc2)o1 (stereo not given)	-10	i	96*	-5	2	-7
COc1ccc([C@H]2N[C@]3(CCCN(CC4CCCCC4)C3=O)[C@H]3C(=O)N(Cc4ccccc4)C(=O)[C@@H]23)cc1	x	i	2	-1	x	x
CCOc1ccc(S(=O)(=O)NCc2ccc3c(c2)OCO3)cc1	4	i	-35	-2	2	-1
C=CCn1c(O)c(C=Nc2ccc(F)cc2)c(=O)[nH]c1=O	-5	2	9	0	2	-1
CCOC(=O)c1ccccc1NC(=O)Cn1cnc2c(cnn2-c2ccccc2)c1=O	-3	1	-5	-2	1	-3
O=C(CCc1ccccc1)Nc1ccc(NC(=O)c2ccco2)nc1	-8	1	618*	-2	4	-1
C=CC[C@@H](CC(=O)NCCO)C(=O)NCCOC(=O)[C@@H](CC=C)Cc1ccc(F)cc1	-1	i	0	1	2	1
CCOc1ccc(C(=O)OCC(=O)N(Cc2ccccc2)Cc2ccccc2)cc1OC	-13	-4	-3	0	1	-12
Nc1nc(Sc2ccc([N+](=O)[O-])c3nonc23)c2[nH]cnc2n1	x	i	60*	-3	x	x
COc1cccc(Cn2nc3c4cc(F)ccc4n(Cc4ccc(F)cc4)cc-3c2=O)c1	-3	-1	-7	-2	1	-2
CC(=O)Nc1ccc(S(=O)(=O)/N=C2/NC(=O)/C(=C\c3ccco3)S2)cc1	-5	1	-18	3	-1	-8
CCN(C(=O)COC(=O)CC1CCCCC1)c1c(N)n(Cc2ccccc2)c(=O)[nH]c1=O	-6	-2	0	-2	-5	-2
SMILES	Mtb betalactam	BH1578 lux ind	MazEF act	FadD28 binding	UGM FP inh	Rv3671c inh
Cc1ccc(CNC(=O)C(Cc2ccccc2)NS(=O)(=O)c2cccs2)cc1 (stereo not given)	-1	i	-6	16*	-1	-8
CC(=O)c1cc(NC(=O)c2cccc(C(F)(F)F)c2)c(=O)oc1C	3	0	7	0	-1	15
O=C(O)c1ccccc1C=NNc1ccc([N+](=O)[O-])cn1	x	i	7	0	x	x
C=CCNc1nc(-c2ccc(O)c(C(N)=O)c2)cs1	-4	0	7	0	0	12
CC(C)C(NC(=O)OCc1ccccc1)C(=O)N1CCOCCOCCOCC1 (stereo not given)	4	0	3	-6	-2	6
COc1ccc(/C=C2\SC(=S)N(CCCC(=O)Nc3cc(C)on3)C2=O)cc1OC	2	0	150*	0	1	5
CCSCCC(NC1=CC(=O)CC(C)(C)C1)C(=O)O (stereo not given)	-14	17*	47	1	-1	0
Cc1ccc2c(c1)-c1ccccc1S(=O)(=O)N2	-1	0	5	-2	1	4
COc1ccc(-c2cc(C(F)(F)F)c3c(N)c(C(=O)NCCSC)sc3n2)cc1	0	i	618*	0	6	-10
CCN(CC)S(=O)(=O)c1ccc(Cl)c(NC(=O)COC(=O)c2nc3nc(C)cc(C)n3n2)c1	-9	i	4	-1	1	-9
Cc1ccc(S(=O)(=O)c2nc(-c3cccs3)oc2N2CCC(C(N)=O)CC2)cc1	-8	i	-12	1	-1	3
CNC(=O)c1sc(N2N=C3/C(=C/c4ccccc4)CCCC3C2c2ccccc2)nc1C (stereo not given)	83	12*	-85	-1	-2	-5
Cc1ccccc1N(C(=O)c1snc(C(N)=O)c1N)C(C(=O)NCC1CCCO1)c1ccc(F)cc1 (stereo not given)	10	0	5	-4	2	0
O=C(NC(=S)NC(CO)Cc1ccccc1)c1ccc(F)cc1 (stereo not given)	-8	0	-11	-4	1	3
CSc1ccc(S(=O)(=O)NCC(=O)OCCOc2ccccc2)cc1[N+](=O)[O-]	0	-2	78*	-3	0	3
N#Cc1cccc(C(Br)S(=O)(=O)c2ccccc2)c1 (stereo not given)	x	-5	3	-2	x	x
Cc1ccc(NC(=O)c2sc(Cl)nc2-c2ccccc2)cc1C	-9	-3	67*	-4	1	-2
Cc1c(Br)c(=O)oc2c(Br)c(O)c(O)cc12	-1	4	2	13*	3	24
Cc1cc(C)n(-c2nc3ccccc3nc2Nc2ccc3[nH]c(=O)[nH]c3c2)n1	-2	i	234*	1	1	8
C/C(C/C(C)=C1/SC(=S)NC1=O)=C1\SC(=S)NC1=O	x	0	-2	20*	x	x
CCc1nc2c(OCC=C(C)C)cccn2c1N(C)C(=O)c1ccc(OC)cc1	x	-1	x	-5	x	x
Cc1ccc(N=Nc2c(O)[nH]c3ccc(F)cc23)cc1	-6	0	474*	-4	2	-6
COc1cc(NC(=O)c2cc(C)no2)cc(OC)c1OC	-7	0	9	0	1	-8
